Assay results as given in PubChem BioAssay (NCATS).
Inconclusive results are not listed. Where a call stands in place of a potency, no number is given. Calls of active or inactive are those of the source. The call rests on the fitted dose curve; in most records, active means well fitted curve in the direction sought with a large enough effect; inconclusive means small, poorly fitted or top-dose-only effect, or another doubt; inactive means no such curve, though single readings can be large; an effect the other way counts as inactive or inconclusive.

Experiments:
[1] = Quantitative High-Throughput drug screen in 47 multiple myeloma cell lines against the NCATS MIPE library collection: KHM11_PLB cell viability assay (AID 1918962); further: nearly all actives have a fitted effect of over 35% in size; further: potency means the concentration at half of the fitted maximal effect
Method in brief: (§1)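 Approved and investigational drugs from MIPE 4.0 were added by pin tool to 500 cells per well. After 48 hours at 37C, ATP-based CellTiter-Glo luminescence indicated remaining viability.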

[2] = Quantitative High-Throughput drug screen in 47 multiple myeloma cell lines against the NCATS MIPE library collection: JIM3_ECACC cell viability assay (AID 1918963; further: nearly all actives have a fitted effect of over 35% in size; further: potency means the concentration at half of the fitted maximal effect)
Method in brief: as §1

[3] = Quantitative High-Throughput drug screen in 47 multiple myeloma cell lines against the NCATS MIPE library collection: H1112_PLB cell viability assay (AID 1918967; further: nearly all actives have a fitted effect of over 30% in size; further: potency means the concentration at half of the fitted maximal effect)
Method in brief: (§2)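 CellTiter-Glo luminescence (ATP) after 48 h compound exposure, 37C/5% CO2; 500 cells/well; MIPE 4.0 approved/investigational drugs pinned in; DMSO = 100%, media only = 0% viability.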

[4] = Quantitative High-Throughput drug screen in 47 multiple myeloma cell lines against the NCATS MIPE library collection: KMS27_JCRB cell viability assay (AID 1918970); settings: KMS27 myeloma cells, CellTiter-Glo ATP viability, 48 h; viability (% of DMSO): at 45.8 µM (top of the series); further: nearly all actives have a fitted effect of over 30% in size; further: potency means the concentration at half of the fitted maximal effect
Method in brief: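 Myeloma cells (500 per well) were exposed to MIPE 4.0 compounds for 48 h at 37 °C, 5% CO2; viability was read as ATP luminescence with CellTiter-Glo, normalized to DMSO-only (100%) and media-only (0%) wells.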

[5] = Quantitative High-Throughput drug screen in 47 multiple myeloma cell lines against the NCATS MIPE library collection: KMS12BM_JCRB cell viability assay (AID 1918971); further: nearly all actives have a fitted effect of over 35% in size; further: potency means the concentration at half of the fitted maximal effect
Method in brief: (§3)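 Viability readout: CellTiter-Glo luminescence following 5 min room-temperature incubation with reagent. Prior exposure: 48 h, 37C, humidified 5% CO2, 500 cells per well.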

[6] = Quantitative High-Throughput drug screen in 47 multiple myeloma cell lines against the NCATS MIPE library collection: KMS12PE_JCRB cell viability assay (AID 1918972); further: nearly all actives have a fitted effect of over 30% in size; further: potency means the concentration at half of the fitted maximal effect
Method in brief: (§4)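 Inhibition of cell viability is measured here. Each line was plated at 500 cells per well, treated with MIPE 4.0 drugs, kept 48 hours at 37C, then assayed for ATP content by CellTiter-Glo luminescence.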

[7] = Quantitative High-Throughput drug screen in 47 multiple myeloma cell lines against the NCATS MIPE library collection: KMS26_JCRB cell viability assay (AID 1918975); further: nearly all actives have a fitted effect of over 45% in size; further: potency means the concentration at half of the fitted maximal effect
Method in brief: as §3

[8] = Quantitative High-Throughput drug screen in 47 multiple myeloma cell lines against the NCATS MIPE library collection: MOLP8_DSMZ cell viability assay (AID 1918977); further: nearly all actives have a fitted effect of over 45% in size; further: potency means the concentration at half of the fitted maximal effect
Method in brief: (§5)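 ATP-based luminescence (CellTiter-Glo, 5 min RT incubation) quantified surviving cells following two days' treatment with MIPE 4.0 agents at 37 °C, 5% CO2.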

[9] = Quantitative High-Throughput drug screen in 47 multiple myeloma cell lines against the NCATS MIPE library collection: NCIH929_DSMZ cell viability assay (AID 1918978); further: nearly all actives have a fitted effect of over 35% in size; further: potency means the concentration at half of the fitted maximal effect
Method in brief: as §5

[10] = Quantitative High-Throughput drug screen in 47 multiple myeloma cell lines against the NCATS MIPE library collection: OCIMY1_PLB cell viability assay (AID 1918979); further: nearly all actives have a fitted effect of over 35% in size
Method in brief: as §5

[11] = Quantitative High-Throughput drug screen in 47 multiple myeloma cell lines against the NCATS MIPE library collection: MM1S_ATCC cell viability assay (AID 1918980); further: nearly all actives have a fitted effect of over 45% in size; further: potency means the concentration at half of the fitted maximal effect
Method in brief: as §5

[12] = Quantitative High-Throughput drug screen in 47 multiple myeloma cell lines against the NCATS MIPE library collection: MM1R_ATCC cell viability assay (AID 1918981); further: nearly all actives have a fitted effect of over 35% in size; further: potency means the concentration at half of the fitted maximal effect
Method in brief: as §5

[13] = Quantitative High-Throughput drug screen in 47 multiple myeloma cell lines against the NCATS MIPE library collection: JIM1_ECACC cell viability assay (AID 1918964; further: potency means the concentration at half of the fitted maximal effect)
Method in brief: as §2

[14] = Quantitative High-Throughput drug screen in 47 multiple myeloma cell lines against the NCATS MIPE library collection: INA6_PLB cell viability assay (AID 1918965; further: nearly all actives have a fitted effect of over 55% in size; further: potency means the concentration at half of the fitted maximal effect)
Method in brief: as §4

[15] = Quantitative High-Throughput drug screen in 47 multiple myeloma cell lines against the NCATS MIPE library collection: JJN3_DSMZ cell viability assay (AID 1918966; further: nearly all actives have a fitted effect of over 50% in size; further: potency means the concentration at half of the fitted maximal effect)
Method in brief: as §2

[16] = Quantitative High-Throughput drug screen in 47 multiple myeloma cell lines against the NCATS MIPE library collection: Karpas25_ECACC cell viability assay (AID 1918968; further: nearly all actives have a fitted effect of over 35% in size; further: potency means the concentration at half of the fitted maximal effect)
Method in brief: as §2

[17] = Quantitative High-Throughput drug screen in 47 multiple myeloma cell lines against the NCATS MIPE library collection: KMS20_JCRB cell viability assay (AID 1918973); further: nearly all actives have a fitted effect of over 45% in size; further: potency means the concentration at half of the fitted maximal effect
Method in brief: as §2

[18] = Quantitative High-Throughput drug screen in 47 multiple myeloma cell lines against the NCATS MIPE library collection: MMM1_PLB cell viability assay (AID 1918976); further: nearly all actives have a fitted effect of over 35% in size; further: potency means the concentration at half of the fitted maximal effect
Method in brief: as §5

Compound	Potency [1]	Potency [2]	Potency [3]	Potency [4]	Potency [5]	Potency [6]	Potency [7]	Potency [8]	Potency [9]	Potency [10]	Potency [11]	Potency [12]	Potency [13]	Potency [14]	Potency [15]	Potency [16]	Potency [17]	Potency [18]
Oc1cc2c(cc1O)C1c3ccc(O)c(O)c3OCC1(O)C2 (stereo not drawn)	inactive	inactive	inactive	inactive	inactive	inactive	inactive	inactive	inactive	inactive	9.35 µM (active)	inactive	–	–	–	–	–	–
O=C1NC(=O)[C@@H](c2cn3c4c(cccc24)CCC3)[C@H]1c1c[nH]c2ccccc12	–	0.118 µM (active)	1.66 µM (active)	0.0833 µM (active)	0.209 µM (active)	0.148 µM (active)	16.6 µM (active)	–	11.8 µM (active)	–	18.7 µM (active)	14.8 µM (active)	0.0469 µM (active)	0.209 µM (active)	16.6 µM (active)	0.833 µM (active)	105 nM (active)	–
CC(=O)C1=C(O)C=C2Oc3c(C(C)=O)c(O)c(C)c(O)c3C2(C)C1=O (stereo not drawn)	inactive	inactive	inactive	–	inactive	–	–	–	inactive	inactive	inactive	inactive	–	inactive	–	–	–	–
CC(=O)O[C@]1(C(C)=O)CC[C@H]2[C@@H]3C=C(C)C4=CC(=O)CC[C@]4(C)[C@@H]3CC[C@@]21C	inactive	–	–	9.35 µM (active)	9.35 µM (active)	11.8 µM (active)	–	–	7.43 µM (active)	inactive	2.35 µM (active)	–	10.5 µM (active)	–	–	8.33 µM (active)	–	–
Cc1coc2c1C(=O)C(=O)c1c-2ccc2c(C)cccc12	inactive	–	–	–	13.2 µM (active)	–	6.62 µM (active)	9.35 µM (active)	–	–	–	–	inactive	13.2 µM (active)	18.7 µM (active)	2.96 µM (active)	–	–
C[C@]12C=CC(=O)N[C@@H]1CC[C@H]1[C@H]3CC[C@@H](C(=O)Nc4cc(C(F)(F)F)ccc4C(F)(F)F)[C@@]3(C)CC[C@@H]12	inactive	inactive	13.2 µM (active)	inactive	20.9 µM (active)	inactive	–	–	–	inactive	–	–	–	–	18.7 µM (active)	11.8 µM (active)	–	–
CC1=C(C(=O)Nc2cc3cn[nH]c3cc2F)C(c2ccc(Cl)cc2F)N=C(c2ccnc(Cl)c2)N1 (stereo not drawn)	inactive	–	18.7 µM (active)	–	–	–	inactive	–	14.8 µM (active)	inactive	–	18.7 µM (active)	16.6 µM (active)	10.5 µM (active)	–	14.8 µM (active)	–	–
COc1cc2ncnc(Nc3cccc(Br)c3)c2cc1OC	16.6 µM (active)	2.64 µM (active)	–	23.5 µM (active)	0.0418 µM (active)	14.8 µM (active)	16.6 µM (active)	20.9 µM (active)	–	–	0.0148 µM (active)	–	–	3.32 µM (active)	20.9 µM (active)	0.526 µM (active)	743 nM (active)	–
CCCc1nc(C(C)(C)O)c(C(=O)O)n1Cc1ccc(-c2ccccc2-c2nn[nH]n2)cc1	inactive	inactive	–	inactive	inactive	inactive	–	–	inactive	inactive	–	inactive	–	–	inactive	inactive	inactive	–
O=S(=O)(O)CCSSCCS(=O)(=O)O	inactive	inactive	inactive	inactive	–	–	inactive	–	–	–	18.7 µM (active)	–	–	inactive	–	inactive	–	–
N#CC(=C(N)Sc1ccc(N)cc1)c1ccccc1C(F)(F)F	0.418 µM (active)	5.9 µM (active)	3.32 µM (active)	inactive	7.43 µM (active)	inactive	–	–	1.05 µM (active)	–	–	14.8 µM (active)	–	8.33 µM (active)	–	13.2 µM (active)	469 nM (active)	inactive
C=C1CCC2[C@](C)(CO)C(O)CC[C@]2(C)C1CC=C1C(=O)OCC1O (stereo partly drawn)	inactive	inactive	inactive	–	–	inactive	–	–	–	inactive	inactive	–	–	inactive	–	inactive	–	–
CC(=O)O[C@H]1C[C@@H]2CC[C@H]3[C@H]4C[C@H]([N+]5(C)CCCCC5)[C@@H](OC(C)=O)[C@@]4(C)CC[C@@H]3[C@@]2(C)C[C@H]1[N+]1(C)CCCCC1	–	inactive	inactive	–	inactive	inactive	–	inactive	inactive	inactive	2.09 µM (active)	inactive	inactive	inactive	–	inactive	inactive	–
CC(=O)SCC(Cc1ccccc1)C(=O)NCC(=O)OCc1ccccc1 (stereo not drawn)	–	3.72 µM (active)	1.66 µM (active)	–	2.35 µM (active)	1.66 µM (active)	18.7 µM (active)	–	1.05 µM (active)	–	0.59 µM (active)	3.72 µM (active)	2.96 µM (active)	0.935 µM (active)	5.9 µM (active)	1.05 µM (active)	2350 nM (active)	7.43 µM (active)
Nc1ccn(C[C@@H](CO)OCP(=O)(O)O)c(=O)n1	–	inactive	–	inactive	inactive	inactive	–	inactive	inactive	inactive	–	–	inactive	–	inactive	inactive	–	–
